# Data reported in paper PMC7862700, “An all-to-all approach to the identification of sequence-specific readers for epigenetic DNA modifications on cytosine”.
# What was measured:
# Assay in all cases: DAPPL (digital affinity profiling via proximity ligation, sequencing); 10 mM Tris-HCl pH 7.5, 50 mM NaCl, 1 mM DTT, 4% glycerol, room temperature, 30 min; GST-TFs on glutathione beads, 16-mer random dsDNA library, 0.1% formaldehyde crosslink after washing; high values mean tight binding
# FLI1 = target: T1, FLI1 (Homo sapiens, UniProt Q01543 1-452); conditions: protein: recombinant; tags: N-terminal GST; dsDNA, one strand shown
# T1 sequence: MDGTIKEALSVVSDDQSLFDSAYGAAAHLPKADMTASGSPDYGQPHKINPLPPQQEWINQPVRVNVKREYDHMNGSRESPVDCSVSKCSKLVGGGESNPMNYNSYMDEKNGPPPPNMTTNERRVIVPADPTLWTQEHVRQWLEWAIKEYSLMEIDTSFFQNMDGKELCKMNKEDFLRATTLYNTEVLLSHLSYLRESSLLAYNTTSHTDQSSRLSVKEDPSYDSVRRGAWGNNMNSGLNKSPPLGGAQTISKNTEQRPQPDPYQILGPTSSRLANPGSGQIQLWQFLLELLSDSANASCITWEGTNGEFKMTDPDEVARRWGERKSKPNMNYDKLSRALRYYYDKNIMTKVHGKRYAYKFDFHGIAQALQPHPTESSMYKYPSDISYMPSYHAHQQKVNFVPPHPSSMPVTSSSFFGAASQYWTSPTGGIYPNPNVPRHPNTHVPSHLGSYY
# How it was run: (§1)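 Human transcription factors were made in yeast as GST fusions, captured on glutathione beads and barcoded with DNA. With a tag-only sample included, the pool was incubated with 200 nmole of a random double-stranded 16-mer DNA library in Tris/NaCl/DTT/glycerol buffer at room temperature for 30 min, then crosslinked with 0.1% formaldehyde after washing, ligated by proximity, amplified and sequenced. For binding signal, each hexamer's read frequency for a factor is divided by its frequency for the tag-only sample.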
# ELK1 = target: T2, ELK1 (Homo sapiens, UniProt P19419 1-428); conditions: protein: recombinant; tags: N-terminal GST; dsDNA, one strand shown
# T2 sequence: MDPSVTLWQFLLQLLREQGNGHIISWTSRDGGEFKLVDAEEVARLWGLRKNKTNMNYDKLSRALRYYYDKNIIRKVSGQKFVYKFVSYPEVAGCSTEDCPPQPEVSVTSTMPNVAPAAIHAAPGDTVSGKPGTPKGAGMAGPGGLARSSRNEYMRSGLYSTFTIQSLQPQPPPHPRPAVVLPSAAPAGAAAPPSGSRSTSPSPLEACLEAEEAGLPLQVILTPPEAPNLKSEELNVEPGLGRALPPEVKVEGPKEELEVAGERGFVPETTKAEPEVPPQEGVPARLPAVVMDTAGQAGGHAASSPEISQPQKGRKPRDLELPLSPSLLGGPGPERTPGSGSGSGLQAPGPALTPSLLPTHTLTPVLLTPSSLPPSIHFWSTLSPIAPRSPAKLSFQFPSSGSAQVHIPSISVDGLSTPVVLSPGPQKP
# How it was run: as §1
# GABPA = target: T3, GABPA (Homo sapiens, UniProt Q06546 1-454); conditions: protein: recombinant; tags: N-terminal GST; dsDNA, one strand shown
# T3 sequence: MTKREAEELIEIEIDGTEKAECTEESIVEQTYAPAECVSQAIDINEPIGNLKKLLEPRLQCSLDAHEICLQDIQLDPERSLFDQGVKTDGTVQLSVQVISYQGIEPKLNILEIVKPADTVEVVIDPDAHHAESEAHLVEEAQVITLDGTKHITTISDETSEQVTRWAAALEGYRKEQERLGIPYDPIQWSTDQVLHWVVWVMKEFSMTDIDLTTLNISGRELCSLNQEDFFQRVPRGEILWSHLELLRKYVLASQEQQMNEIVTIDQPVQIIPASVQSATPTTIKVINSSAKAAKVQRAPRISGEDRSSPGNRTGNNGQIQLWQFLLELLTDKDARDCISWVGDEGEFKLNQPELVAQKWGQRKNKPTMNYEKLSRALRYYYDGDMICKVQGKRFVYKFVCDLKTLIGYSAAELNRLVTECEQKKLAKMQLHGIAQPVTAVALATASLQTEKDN
# How it was run: as §1
# ERG = target: T4, ERG (Homo sapiens, UniProt P11308 1-479); conditions: protein: recombinant; tags: N-terminal GST; dsDNA, one strand shown
# T4 sequence: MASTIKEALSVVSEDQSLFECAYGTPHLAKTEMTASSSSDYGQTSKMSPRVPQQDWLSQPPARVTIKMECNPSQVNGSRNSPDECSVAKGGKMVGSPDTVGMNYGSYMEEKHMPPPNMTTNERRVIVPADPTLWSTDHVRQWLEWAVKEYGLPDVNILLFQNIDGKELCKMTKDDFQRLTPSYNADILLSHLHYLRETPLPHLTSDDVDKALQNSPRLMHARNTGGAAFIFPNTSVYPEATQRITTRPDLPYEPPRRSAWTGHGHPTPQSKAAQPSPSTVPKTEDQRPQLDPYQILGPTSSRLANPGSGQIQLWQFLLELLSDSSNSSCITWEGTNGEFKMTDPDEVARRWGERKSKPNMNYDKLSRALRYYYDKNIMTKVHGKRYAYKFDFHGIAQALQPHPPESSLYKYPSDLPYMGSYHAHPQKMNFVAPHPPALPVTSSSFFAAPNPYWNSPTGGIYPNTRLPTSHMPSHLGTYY
# How it was run: as §1
# ELF1 = ELF1 (Homo sapiens, UniProt P32519 1-619); conditions: protein: recombinant; tags: N-terminal GST; dsDNA, one strand shown
# ELF1, sequence (P32519 whole entry): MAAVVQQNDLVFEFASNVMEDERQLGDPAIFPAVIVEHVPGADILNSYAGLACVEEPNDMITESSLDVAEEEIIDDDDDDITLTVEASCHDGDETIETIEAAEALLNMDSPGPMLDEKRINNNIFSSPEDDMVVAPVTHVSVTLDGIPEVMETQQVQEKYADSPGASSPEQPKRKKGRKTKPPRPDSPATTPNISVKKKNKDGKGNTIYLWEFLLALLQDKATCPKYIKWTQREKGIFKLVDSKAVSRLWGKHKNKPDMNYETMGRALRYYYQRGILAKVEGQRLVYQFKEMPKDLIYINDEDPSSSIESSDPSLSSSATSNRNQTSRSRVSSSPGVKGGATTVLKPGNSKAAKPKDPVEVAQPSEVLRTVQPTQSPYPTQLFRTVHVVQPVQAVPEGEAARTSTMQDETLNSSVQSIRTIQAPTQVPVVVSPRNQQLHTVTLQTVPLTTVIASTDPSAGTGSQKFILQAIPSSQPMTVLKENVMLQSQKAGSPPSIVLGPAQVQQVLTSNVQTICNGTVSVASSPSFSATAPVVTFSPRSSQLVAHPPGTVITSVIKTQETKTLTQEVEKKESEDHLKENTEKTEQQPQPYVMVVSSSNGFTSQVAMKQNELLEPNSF
# How it was run: as §1
# EHF = target: T5, EHF (Homo sapiens, UniProt Q9NZC4 1-300); conditions: protein: recombinant; tags: N-terminal GST; dsDNA, one strand shown
# T5 sequence: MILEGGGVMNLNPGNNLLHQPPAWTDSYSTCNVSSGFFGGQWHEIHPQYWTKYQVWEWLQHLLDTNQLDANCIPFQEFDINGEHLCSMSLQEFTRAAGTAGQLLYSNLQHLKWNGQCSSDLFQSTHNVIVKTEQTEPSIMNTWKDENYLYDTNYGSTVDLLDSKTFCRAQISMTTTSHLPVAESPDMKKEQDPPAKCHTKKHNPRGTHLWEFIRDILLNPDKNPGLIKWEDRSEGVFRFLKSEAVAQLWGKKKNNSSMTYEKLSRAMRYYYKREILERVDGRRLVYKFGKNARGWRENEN
# How it was run: as §1
# SPI1 = SPI1 (Homo sapiens, UniProt P17947 1-270); conditions: protein: recombinant; tags: N-terminal GST; dsDNA, one strand shown
# How it was run: as §1
# SPIB = SPIB (Homo sapiens, UniProt Q01892 1-262); conditions: protein: recombinant; tags: N-terminal GST; dsDNA, one strand shown
# SPIB, sequence (Q01892 whole entry): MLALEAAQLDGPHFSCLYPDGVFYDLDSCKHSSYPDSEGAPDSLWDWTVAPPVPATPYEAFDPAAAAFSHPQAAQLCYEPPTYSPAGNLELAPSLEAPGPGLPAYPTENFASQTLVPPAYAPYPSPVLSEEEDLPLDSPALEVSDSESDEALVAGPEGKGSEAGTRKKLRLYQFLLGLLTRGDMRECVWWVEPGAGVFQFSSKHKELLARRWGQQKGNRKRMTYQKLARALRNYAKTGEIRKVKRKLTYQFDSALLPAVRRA
# How it was run: as §1
# ELK3 = target: T6, ELK3 (Homo sapiens, UniProt P41970 1-407); conditions: protein: recombinant; tags: N-terminal GST; dsDNA, one strand shown
# T6 sequence: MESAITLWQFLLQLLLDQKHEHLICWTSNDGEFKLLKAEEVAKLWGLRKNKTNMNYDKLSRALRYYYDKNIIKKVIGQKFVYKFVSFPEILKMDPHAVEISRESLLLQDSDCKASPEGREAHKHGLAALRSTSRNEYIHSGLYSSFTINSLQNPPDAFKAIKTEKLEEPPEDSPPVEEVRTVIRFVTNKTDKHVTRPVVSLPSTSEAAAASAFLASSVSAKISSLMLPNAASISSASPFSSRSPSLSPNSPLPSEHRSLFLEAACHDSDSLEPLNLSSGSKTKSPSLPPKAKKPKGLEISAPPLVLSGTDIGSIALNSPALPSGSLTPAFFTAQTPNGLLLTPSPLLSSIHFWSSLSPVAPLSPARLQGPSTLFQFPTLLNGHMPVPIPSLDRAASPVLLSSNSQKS
# How it was run: as §1
# FEV = target: T7, FEV (Homo sapiens, UniProt Q99581 1-238); conditions: protein: recombinant; tags: N-terminal GST; dsDNA, one strand shown
# T7 sequence: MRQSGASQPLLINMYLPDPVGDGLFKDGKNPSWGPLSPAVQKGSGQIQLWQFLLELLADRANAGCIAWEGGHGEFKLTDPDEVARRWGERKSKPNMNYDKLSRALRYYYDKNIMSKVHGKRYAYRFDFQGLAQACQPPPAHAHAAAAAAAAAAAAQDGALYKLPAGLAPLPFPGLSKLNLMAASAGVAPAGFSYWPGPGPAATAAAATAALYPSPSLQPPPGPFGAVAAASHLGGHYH
# How it was run: as §1
# ETV5 = ETV5 (Homo sapiens, UniProt P41161 1-510); conditions: protein: recombinant; tags: N-terminal GST; dsDNA, one strand shown
# ETV5, sequence (P41161 whole entry): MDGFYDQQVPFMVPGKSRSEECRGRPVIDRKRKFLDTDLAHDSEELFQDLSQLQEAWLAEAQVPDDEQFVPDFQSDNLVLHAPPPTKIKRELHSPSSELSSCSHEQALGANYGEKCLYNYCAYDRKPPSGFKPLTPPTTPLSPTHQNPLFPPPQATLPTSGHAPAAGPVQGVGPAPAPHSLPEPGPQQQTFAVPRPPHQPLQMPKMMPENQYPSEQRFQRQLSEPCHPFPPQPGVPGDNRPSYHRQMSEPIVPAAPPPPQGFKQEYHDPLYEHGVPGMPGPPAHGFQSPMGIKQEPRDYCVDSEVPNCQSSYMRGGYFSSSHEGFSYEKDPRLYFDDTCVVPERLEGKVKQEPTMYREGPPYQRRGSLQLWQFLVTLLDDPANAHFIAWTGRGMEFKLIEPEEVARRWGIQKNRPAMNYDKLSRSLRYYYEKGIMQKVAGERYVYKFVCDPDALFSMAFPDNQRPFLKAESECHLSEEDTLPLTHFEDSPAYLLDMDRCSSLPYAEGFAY
# How it was run: as §1
# HSF1 = HSF1 (Homo sapiens, UniProt Q00613 1-529); conditions: protein: recombinant; tags: N-terminal GST; chain copies: 3; dsDNA, one strand shown
# HSF1, sequence (Q00613 whole entry): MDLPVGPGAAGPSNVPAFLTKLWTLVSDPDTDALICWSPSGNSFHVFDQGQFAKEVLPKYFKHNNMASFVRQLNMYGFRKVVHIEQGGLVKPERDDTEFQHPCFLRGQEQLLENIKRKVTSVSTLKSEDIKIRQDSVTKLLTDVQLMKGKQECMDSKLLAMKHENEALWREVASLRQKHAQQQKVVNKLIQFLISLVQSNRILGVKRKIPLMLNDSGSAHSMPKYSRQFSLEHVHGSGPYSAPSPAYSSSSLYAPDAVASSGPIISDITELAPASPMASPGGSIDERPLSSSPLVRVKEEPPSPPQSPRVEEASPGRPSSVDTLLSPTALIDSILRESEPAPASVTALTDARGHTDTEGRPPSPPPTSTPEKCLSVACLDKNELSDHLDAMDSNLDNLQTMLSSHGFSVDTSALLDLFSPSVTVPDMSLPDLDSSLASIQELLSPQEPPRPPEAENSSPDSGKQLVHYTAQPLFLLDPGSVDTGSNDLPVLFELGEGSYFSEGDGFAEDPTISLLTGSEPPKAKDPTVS
# How it was run: as §1
# SPIC = target: T8, SPIC (Homo sapiens, UniProt Q8N5J4 1-248); conditions: protein: recombinant; tags: N-terminal GST; dsDNA, one strand shown
# T8 sequence: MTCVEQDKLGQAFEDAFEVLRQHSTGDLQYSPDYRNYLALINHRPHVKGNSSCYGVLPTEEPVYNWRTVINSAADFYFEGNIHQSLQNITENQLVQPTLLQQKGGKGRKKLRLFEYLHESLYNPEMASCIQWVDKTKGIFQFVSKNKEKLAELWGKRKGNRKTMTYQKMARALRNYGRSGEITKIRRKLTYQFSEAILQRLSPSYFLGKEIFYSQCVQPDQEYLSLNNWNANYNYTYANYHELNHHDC
# How it was run: as §1
# ELF4 = ELF4 (Homo sapiens, UniProt Q99607 1-663); conditions: protein: recombinant; tags: N-terminal GST; dsDNA, one strand shown
# ELF4, sequence (Q99607 whole entry): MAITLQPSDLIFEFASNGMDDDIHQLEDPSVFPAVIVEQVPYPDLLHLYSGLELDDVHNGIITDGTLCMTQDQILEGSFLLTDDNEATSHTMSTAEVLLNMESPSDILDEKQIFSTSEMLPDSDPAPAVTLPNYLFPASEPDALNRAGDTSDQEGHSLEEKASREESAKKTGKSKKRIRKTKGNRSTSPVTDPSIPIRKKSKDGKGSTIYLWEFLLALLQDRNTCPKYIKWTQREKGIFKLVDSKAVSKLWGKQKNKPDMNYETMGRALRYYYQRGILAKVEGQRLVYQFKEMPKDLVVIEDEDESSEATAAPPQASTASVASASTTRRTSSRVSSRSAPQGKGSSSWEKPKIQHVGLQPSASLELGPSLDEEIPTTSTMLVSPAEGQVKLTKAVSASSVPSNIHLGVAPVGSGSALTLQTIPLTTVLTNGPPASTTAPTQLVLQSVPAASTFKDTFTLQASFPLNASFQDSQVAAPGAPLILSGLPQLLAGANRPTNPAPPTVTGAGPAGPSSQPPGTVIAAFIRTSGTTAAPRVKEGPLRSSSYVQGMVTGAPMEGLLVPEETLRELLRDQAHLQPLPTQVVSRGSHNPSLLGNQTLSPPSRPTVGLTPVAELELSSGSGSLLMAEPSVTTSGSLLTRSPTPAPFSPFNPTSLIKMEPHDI
# How it was run: as §1
# ELK4 = target: T9, ELK4 (Homo sapiens, UniProt P28324-2 1-405); conditions: protein: recombinant; tags: N-terminal GST; dsDNA, one strand shown
# T9 sequence: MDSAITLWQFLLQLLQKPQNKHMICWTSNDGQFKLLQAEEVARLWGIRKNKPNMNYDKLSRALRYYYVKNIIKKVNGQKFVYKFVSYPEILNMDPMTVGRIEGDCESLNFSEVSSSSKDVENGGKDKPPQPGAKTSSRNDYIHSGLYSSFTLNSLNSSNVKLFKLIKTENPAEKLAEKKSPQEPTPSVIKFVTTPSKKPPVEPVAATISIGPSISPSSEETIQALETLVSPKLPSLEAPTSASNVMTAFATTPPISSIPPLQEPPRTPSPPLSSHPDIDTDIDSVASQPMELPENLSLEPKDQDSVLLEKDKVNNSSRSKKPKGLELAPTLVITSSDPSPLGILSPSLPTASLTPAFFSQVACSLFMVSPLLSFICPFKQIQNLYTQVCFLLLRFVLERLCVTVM
# How it was run: as §1
# ETV2 = target: T10, ETV2 (Homo sapiens, UniProt O00321 1-342); conditions: protein: recombinant; tags: N-terminal GST; dsDNA, one strand shown
# T10 sequence: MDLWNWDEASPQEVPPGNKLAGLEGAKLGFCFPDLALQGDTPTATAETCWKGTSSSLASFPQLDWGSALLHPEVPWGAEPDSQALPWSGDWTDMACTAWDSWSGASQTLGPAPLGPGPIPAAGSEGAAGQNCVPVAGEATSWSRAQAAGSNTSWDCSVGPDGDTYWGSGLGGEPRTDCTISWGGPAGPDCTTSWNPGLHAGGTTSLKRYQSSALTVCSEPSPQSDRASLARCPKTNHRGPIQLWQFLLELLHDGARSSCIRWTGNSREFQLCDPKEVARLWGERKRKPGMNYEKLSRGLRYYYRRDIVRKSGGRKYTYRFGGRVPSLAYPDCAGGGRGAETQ
# How it was run: as §1
# ELF3 = target: T11, ELF3 (Homo sapiens, UniProt P78545 1-371); conditions: protein: recombinant; tags: N-terminal GST; dsDNA, one strand shown
# T11 sequence: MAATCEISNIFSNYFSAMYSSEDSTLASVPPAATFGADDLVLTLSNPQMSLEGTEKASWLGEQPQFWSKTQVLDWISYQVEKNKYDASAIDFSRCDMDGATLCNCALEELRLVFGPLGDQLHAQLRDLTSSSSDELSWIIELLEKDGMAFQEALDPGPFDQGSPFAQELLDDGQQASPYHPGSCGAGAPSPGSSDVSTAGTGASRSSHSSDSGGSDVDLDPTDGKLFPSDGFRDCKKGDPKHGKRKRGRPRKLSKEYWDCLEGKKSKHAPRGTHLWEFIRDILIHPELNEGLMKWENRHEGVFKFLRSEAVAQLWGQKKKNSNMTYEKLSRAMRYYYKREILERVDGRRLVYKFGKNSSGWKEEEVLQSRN
# How it was run: as §1
# CRX = CRX (Homo sapiens, UniProt O43186 1-299); conditions: protein: recombinant; tags: N-terminal GST; dsDNA, one strand shown
# CRX, sequence (O43186 whole entry): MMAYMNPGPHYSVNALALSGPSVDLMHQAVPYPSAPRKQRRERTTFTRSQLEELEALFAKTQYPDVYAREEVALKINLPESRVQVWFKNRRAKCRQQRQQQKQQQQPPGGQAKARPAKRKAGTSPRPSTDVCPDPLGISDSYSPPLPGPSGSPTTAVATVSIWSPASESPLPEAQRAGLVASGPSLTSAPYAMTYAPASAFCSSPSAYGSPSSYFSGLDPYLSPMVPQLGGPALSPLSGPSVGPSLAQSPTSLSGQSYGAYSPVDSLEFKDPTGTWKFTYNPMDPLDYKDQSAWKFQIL
# How it was run: as §1
# ETV1 = ETV1 (Homo sapiens, UniProt P50549 1-477); conditions: protein: recombinant; tags: N-terminal GST; dsDNA, one strand shown
# ETV1, sequence (P50549 whole entry): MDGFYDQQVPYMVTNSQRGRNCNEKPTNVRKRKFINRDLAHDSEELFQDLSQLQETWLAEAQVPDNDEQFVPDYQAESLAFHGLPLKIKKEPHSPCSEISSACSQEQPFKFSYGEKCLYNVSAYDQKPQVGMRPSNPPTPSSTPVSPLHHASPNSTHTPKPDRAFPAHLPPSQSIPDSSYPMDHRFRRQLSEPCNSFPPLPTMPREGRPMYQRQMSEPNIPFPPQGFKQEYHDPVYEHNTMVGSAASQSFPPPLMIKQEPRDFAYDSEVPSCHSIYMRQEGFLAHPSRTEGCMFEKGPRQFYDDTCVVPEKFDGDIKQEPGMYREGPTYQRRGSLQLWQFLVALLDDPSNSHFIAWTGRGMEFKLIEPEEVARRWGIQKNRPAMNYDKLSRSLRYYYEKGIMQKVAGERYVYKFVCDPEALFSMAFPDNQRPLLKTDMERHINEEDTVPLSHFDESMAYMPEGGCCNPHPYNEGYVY
# How it was run: as §1
sequence,measurement,setting,value
TTCGTT,binding signal,FLI1,"1.33 fold enrichment (6-mer frequency, TF over GST control)"
same,binding signal,ELK1,"1.4 fold enrichment (6-mer frequency, TF over GST control)"
same,binding signal,GABPA,"1.33 fold enrichment (6-mer frequency, TF over GST control)"
same,binding signal,ERG,"1.25 fold enrichment (6-mer frequency, TF over GST control)"
same,binding signal,ELF1,"1.32 fold enrichment (6-mer frequency, TF over GST control)"
same,binding signal,EHF,"1.36 fold enrichment (6-mer frequency, TF over GST control)"
same,binding signal,SPI1,"1.29 fold enrichment (6-mer frequency, TF over GST control)"
same,binding signal,SPIB,"1.33 fold enrichment (6-mer frequency, TF over GST control)"
same,binding signal,ELK3,"1.24 fold enrichment (6-mer frequency, TF over GST control)"
same,binding signal,FEV,"1.3 fold enrichment (6-mer frequency, TF over GST control)"
same,binding signal,ETV5,"1.4 fold enrichment (6-mer frequency, TF over GST control)"
same,binding signal,HSF1,"1.48 fold enrichment (6-mer frequency, TF over GST control)"
same,binding signal,SPIC,"1.32 fold enrichment (6-mer frequency, TF over GST control)"
same,binding signal,ELF4,"1.34 fold enrichment (6-mer frequency, TF over GST control)"
same,binding signal,ELK4,"1.37 fold enrichment (6-mer frequency, TF over GST control)"
same,binding signal,ETV2,"1.46 fold enrichment (6-mer frequency, TF over GST control)"
same,binding signal,ELF3,"1.38 fold enrichment (6-mer frequency, TF over GST control)"
same,binding signal,CRX,"1.3 fold enrichment (6-mer frequency, TF over GST control)"
same,binding signal,ETV1,"1.39 fold enrichment (6-mer frequency, TF over GST control)"
